From PubChem BioAssay (NCATS)
Inconclusive results are not listed. Values without a mark were called inactive. Unless noted, calls come from the whole dose curve.
Potency is the fitted concentration of half-maximal effect.

Experiment: Cell Viability - BJ (AID 421);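 note: cells exposed to compound for 40 hours at 37 °C before readout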
Conditions: BJ fibroblast viability, qHTS
Summary of the method: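 Cytotoxicity in human BJ foreskin fibroblasts is scored as loss of cellular ATP after a 40-hour exposure, measured by luciferase luminescence. Controls are DMSO and 100 uM tamoxifen.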
Work on `CC(C#N)CCC#N` (configuration not stated) yielded a Potency of over 92 µM.
In the case of `Nc1cc(Cl)ccc1Cl`, the Potency is reported as over 92 µM.
With `Nc1cccc(Cl)c1` the Potency was over 92 µM.
With `ClCc1ccccc1` the Potency was over 92 µM.
With `CCC/C=N/O` the Potency was over 92 µM.
In the case of `COc1c(C(C)(C)C)cc([N+](=O)[O-])c(C)c1[N+](=O)[O-]`, the Potency is reported as over 92 µM.
Molecule `O=S(=O)(Cl)c1ccccc1` has a Potency of over 92 µM.
`C=CCOCC1CO1` (configuration not stated) showed a Potency of over 92 µM.
For `c1ccoc1`, the Potency was over 92 µM.
With `Clc1ccccc1` the Potency was over 92 µM.
Work on `ClC(Cl)(Cl)C(Cl)(Cl)Cl` yielded a Potency of over 92 µM.
Work on `CCOC(=O)C1OC1(C)c1ccccc1` (configuration not stated) yielded a Potency of over 92 µM.
In the case of `C/C=C/CC#N`, the Potency is reported as over 92 µM.
In the case of `ClC(Cl)C(Cl)Cl`, the Potency is reported as over 92 µM.
In the case of `C=CCCl`, the Potency is reported as over 92 µM.
With `Oc1c(Cl)cccc1Cl` the Potency was over 92 µM.
Molecule `Brc1cccc(-c2ccccc2)c1` has a Potency of over 92 µM.
For `C=CCO`, the Potency was over 92 µM.
`OCCCCO` showed a Potency of over 92 µM.
For `Nn1cnnc1`, the Potency was over 92 µM.
Molecule `BrCCc1ccccc1` has a Potency of over 92 µM.
Work on `Cc1ccccc1[N+](=O)[O-]` yielded a Potency of over 92 µM.
For `CCCCOC(=O)c1ccccc1N`, the Potency was over 92 µM.
Molecule `Clc1cc(Cl)c(Cl)c(Cl)c1` has a Potency of over 92 µM.
In the case of `Cc1ccc(N)c(C)c1`, the Potency is reported as over 92 µM.
Work on `C1CC2OC2CC1C1CO1` (configuration not stated) yielded a Potency of over 92 µM.
Work on `CN(C)C(=O)Cl` yielded a Potency of over 92 µM.
With `CC(=O)NNc1ccccc1` the Potency was over 92 µM.
`Cc1ccc(N=C=O)cc1N=C=O` gave a Potency of over 92 µM.
For `O=C(Cl)OCc1ccccc1`, the Potency was over 92 µM.
Molecule `C=CC(=O)OC` has a Potency of over 92 µM.
In the case of `CCN(CC)N=O`, the Potency is reported as over 92 µM.
For `OCC(Cl)CCl` (configuration not stated), the Potency was over 92 µM.
In the case of `CC(C)CON=O`, the Potency is reported as over 92 µM.
`CC[N+](=O)[O-]` gave a Potency of over 92 µM.
Work on `CC(C)(Cl)[N+](=O)[O-]` yielded a Potency of over 92 µM.
`C[N+](=O)[O-]` gave a Potency of over 92 µM.
In the case of `CC(C)OC(=O)Cc1ccccc1`, the Potency is reported as over 92 µM.
For `ClCC(Br)CBr` (configuration not stated), the Potency was over 92 µM.

Experiment: Cell Viability - Jurkat (AID 426;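 active = dose-dependent loss of cell ATP signal giving a full or clear fitted curve, ranked by lower potency value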;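 note: cells exposed to compound for 40 hours at 37 °C before ATP read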)
Conditions: qHTS
Summary of the method: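 qHTS, 1536-well; Jurkat E6-1, 5000 cells/well, complete medium; cpd 40 hr, 37 °C; CellTiter-Glo 20 min RT; luminescence. AC50 by Hill fit.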
For `CC(C#N)CCC#N` (configuration not stated), the Potency was over 92 µM.
`Nc1cc(Cl)ccc1Cl` gave a Potency of over 92 µM.
Work on `Nc1cccc(Cl)c1` yielded a Potency of over 92 µM.
Work on `ClCc1ccccc1` yielded a Potency of over 92 µM.
`CCC/C=N/O` gave a Potency of over 92 µM.
With `COc1c(C(C)(C)C)cc([N+](=O)[O-])c(C)c1[N+](=O)[O-]` the Potency was over 92 µM.
Work on `O=S(=O)(Cl)c1ccccc1` yielded a Potency of over 92 µM.
Molecule `C=CCOCC1CO1` (configuration not stated) has a Potency of over 92 µM.
`c1ccoc1` gave a Potency of over 92 µM.
With `Clc1ccccc1` the Potency was over 92 µM.
For `ClC(Cl)(Cl)C(Cl)(Cl)Cl`, the Potency was over 92 µM.
For `CCOC(=O)C1OC1(C)c1ccccc1` (configuration not stated), the Potency was over 92 µM.
Work on `C/C=C/CC#N` yielded a Potency of over 92 µM.
In the case of `ClC(Cl)C(Cl)Cl`, the Potency is reported as over 92 µM.
Work on `C=CCCl` yielded a Potency of over 92 µM.
`Oc1c(Cl)cccc1Cl` showed a Potency of over 92 µM.
For `Brc1cccc(-c2ccccc2)c1`, the Potency was over 92 µM.
For `C=CCO`, the Potency was over 92 µM.
In the case of `OCCCCO`, the Potency is reported as over 92 µM.
In the case of `Nn1cnnc1`, the Potency is reported as over 92 µM.
`BrCCc1ccccc1` showed a Potency of over 92 µM.
For `Cc1ccccc1[N+](=O)[O-]`, the Potency was over 92 µM.
`CCCCOC(=O)c1ccccc1N` showed a Potency of over 92 µM.
`Clc1cc(Cl)c(Cl)c(Cl)c1` showed a Potency of over 92 µM.
In the case of `Cc1ccc(N)c(C)c1`, the Potency is reported as over 92 µM.
Work on `C1CC2OC2CC1C1CO1` (configuration not stated) yielded a Potency of over 92 µM.
In the case of `CN(C)C(=O)Cl`, the Potency is reported as over 92 µM.
`CC(=O)NNc1ccccc1` showed a Potency of over 92 µM.
For `Cc1ccc(N=C=O)cc1N=C=O`, the Potency was over 92 µM.
`O=C(Cl)OCc1ccccc1` showed a Potency of over 92 µM.
For `C=CC(=O)OC`, the Potency was over 92 µM.
Work on `CCN(CC)N=O` yielded a Potency of over 92 µM.
`OCC(Cl)CCl` (configuration not stated) gave a Potency of over 92 µM.
With `CC(C)CON=O` the Potency was over 92 µM.
`CC[N+](=O)[O-]` showed a Potency of over 92 µM.
`CC(C)(Cl)[N+](=O)[O-]` gave a Potency of over 92 µM.
Molecule `C[N+](=O)[O-]` has a Potency of over 92 µM.
`CC(C)OC(=O)Cc1ccccc1` gave a Potency of over 92 µM.
`ClCC(Br)CBr` (configuration not stated) gave a Potency of over 92 µM.

Experiment: Cell Viability - Hek293 (AID 427;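 active = compounds whose dose-response curve shows a full or clear partial loss of cell viability, called from curve shape rather than a numeric limit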;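 note: cells exposed to compound for 40 hours at 37 °C before reading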)
Conditions: qHTS
Summary of the method: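 qHTS, human embryonic kidney (adenovirus-transformed) cells; 40 hr cpd, 37 °C; CellTiter-Glo ATP luminescence. Norm: DMSO = 0, 100 uM tamoxifen = 100% inhibition. Hill-fit AC50.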
Work on `CC(C#N)CCC#N` (configuration not stated) yielded a Potency of over 92 µM.
`Nc1cc(Cl)ccc1Cl` gave a Potency of over 92 µM.
Molecule `Nc1cccc(Cl)c1` has a Potency of over 92 µM.
Work on `ClCc1ccccc1` yielded a Potency of over 92 µM.
`CCC/C=N/O` gave a Potency of over 92 µM.
In the case of `COc1c(C(C)(C)C)cc([N+](=O)[O-])c(C)c1[N+](=O)[O-]`, the Potency is reported as over 92 µM.
`O=S(=O)(Cl)c1ccccc1` gave a Potency of over 92 µM.
With `C=CCOCC1CO1` (configuration not stated) the Potency was over 92 µM.
Work on `c1ccoc1` yielded a Potency of over 92 µM.
With `Clc1ccccc1` the Potency was over 92 µM.
Work on `ClC(Cl)(Cl)C(Cl)(Cl)Cl` yielded a Potency of over 92 µM.
Molecule `CCOC(=O)C1OC1(C)c1ccccc1` (configuration not stated) has a Potency of over 92 µM.
`C/C=C/CC#N` gave a Potency of over 92 µM.
`ClC(Cl)C(Cl)Cl` gave a Potency of over 92 µM.
For `C=CCCl`, the Potency was over 92 µM.
`Oc1c(Cl)cccc1Cl` showed a Potency of over 92 µM.
Work on `Brc1cccc(-c2ccccc2)c1` yielded a Potency of over 92 µM.
Work on `C=CCO` yielded a Potency of over 92 µM.
With `OCCCCO` the Potency was over 92 µM.
`Nn1cnnc1` showed a Potency of over 92 µM.
In the case of `BrCCc1ccccc1`, the Potency is reported as over 92 µM.
In the case of `Cc1ccccc1[N+](=O)[O-]`, the Potency is reported as over 92 µM.
`CCCCOC(=O)c1ccccc1N` gave a Potency of over 92 µM.
For `Clc1cc(Cl)c(Cl)c(Cl)c1`, the Potency was over 92 µM.
Molecule `Cc1ccc(N)c(C)c1` has a Potency of over 92 µM.
In the case of `C1CC2OC2CC1C1CO1` (configuration not stated), the Potency is reported as over 92 µM.
For `CN(C)C(=O)Cl`, the Potency was over 92 µM.
Work on `CC(=O)NNc1ccccc1` yielded a Potency of over 92 µM.
In the case of `Cc1ccc(N=C=O)cc1N=C=O`, the Potency is reported as over 92 µM.
`O=C(Cl)OCc1ccccc1` gave a Potency of over 92 µM.
Work on `C=CC(=O)OC` yielded a Potency of over 92 µM.
`CCN(CC)N=O` gave a Potency of over 92 µM.
For `OCC(Cl)CCl` (configuration not stated), the Potency was over 92 µM.
For `CC(C)CON=O`, the Potency was over 92 µM.
Molecule `CC[N+](=O)[O-]` has a Potency of over 92 µM.
Molecule `CC(C)(Cl)[N+](=O)[O-]` has a Potency of over 92 µM.
Molecule `C[N+](=O)[O-]` has a Potency of over 92 µM.
Molecule `CC(C)OC(=O)Cc1ccccc1` has a Potency of over 92 µM.
`ClCC(Br)CBr` (configuration not stated) gave a Potency of over 92 µM.
